PubChem BioAssay (NCI)
The panel holds about 79,000 compounds, 15% with a hit somewhere; the sample as a whole holds those more often. Rule as the data show it: active = growth inhibition above about 70%; inactive = the rest. Where a SMILES comes first, the peptide text is derived from it. The star is where a group is joined. Cbz = O=C(OCc1ccccc1)*

How the values were obtained:
[1] = NCI Yeast Anticancer Drug Screen. Data for the rad50 strain (AID 155);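 also: 0% = growth of vehicle-only cultures of the same strain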; conditions: S. cerevisiae rad50 strain growth inhibition; at 50.0 µM; hits give high values
Outline: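 Vehicle-treated cultures provide the reference for the growth inhibition reported for compound-exposed, repair-deficient yeast.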

[2] = NCI Yeast Anticancer Drug Screen. Data for the mec2-1 strain (AID 157); conditions: S. cerevisiae mec2-1 strain, at 50.0 µM, hits give high values
Outline: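 Using mec2-1 yeast: add compound, measure growth, express inhibition versus vehicle-treated cultures.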

[3] = NCI Yeast Anticancer Drug Screen. Data for the sgs1 mgt1 strain (AID 161);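 also: 0% = growth of cultures given vehicle only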; conditions: S. cerevisiae sgs1 mgt1 strain, at 50.0 µM, hits give high values
Outline: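 This yeast growth screen uses a strain with defined DNA-repair lesions; compound-treated growth is compared with vehicle-treated growth.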

[4] = NCI Yeast Anticancer Drug Screen. Data for the cln2 rad14 strain (AID 165);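 also: 0% = growth equal to vehicle treated cultures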; conditions: S. cerevisiae cln2 rad14 strain, at 50.0 µM, hits give high values
Outline: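 Yeast strain cln2 rad14, bearing defects in cell cycle control and DNA repair, serves as the test system; values reflect growth inhibition compared with vehicle.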

[5] = NCI Yeast Anticancer Drug Screen. Data for the bub3 strain (AID 167); conditions: S. cerevisiae bub3 mutant strain, at 50.0 µM, hits give high values
Outline: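 Mutant yeast screening strain plus compound; vehicle-treated cultures serve as the 0% inhibition reference.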

[6] = NCI Yeast Anticancer Drug Screen. Data for the mlh1 rad18 strain (AID 175); conditions: S. cerevisiae mlh1 rad18 strain growth inhibition; at 50.0 µM; hits give high values
Outline: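 Steps: expose repair-defective yeast to compound; measure growth; express inhibition against vehicle-treated controls.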

Measured: growth inhibition

CC(N=C(N)N)C(=O)O (configuration not stated)
inactive: [1] -11.9% | [2] 9.1% | [3] 0.15% | [4] -12.5% | [5] 5.3% | [6] 14%

CCCCCCC1(/C=C\c2ccccc2Cl)OCCO1
inactive: [1] 37.6% | [2] 31.5% | [3] 37.5% | [4] -9.6% | [5] 16.9% | [6] 23.3%

O=C(/C=C/c1ccc(O)cc1)OCC1OC(Oc2cc(O)c3c(c2)OC(c2ccc(O)cc2)CC3=O)C(O)C(O)C1O (configuration not stated)
inactive: [1] 9.35% | [2] -7.45% | [3] 9.6% | [4] -16.1% | [5] 14.3% | [6] 5.1%

COc1ccc(N2C(=O)C3c4[nH]c5ccccc5c4C4CCCCCCCCCC4C3C2=O)cc1 (configuration not stated)
inactive: [1] -6.15% | [2] -25.9% | [3] 0% | [4] -39.6% | [5] -15.3% | [6] -30.2%

CN1C(=O)NC(=O)C1(C)C=O (configuration not stated)
inactive: [1] 2.8% | [2] 0.9% | [3] -2.7% | [4] 5.95% | [5] 10.9% | [6] -12.1%

C=CC[Si](CC=C)(CC=C)OCC
inactive: [1] 22.5% | [2] -17.6% | [3] 4.05% | [4] 7% | [5] -6% | [6] 17.4%

C=CS(=O)CCCCCCC (configuration not stated)
inactive: [1] 25.1% | [2] -1.3% | [3] -13.9% | [4] -68.5% | [5] 4.45% | [6] -34.4%

Cc1ccc(S(=O)(=O)Nc2ccc(C(=O)NC(CCC(=O)O)C(=O)O)cc2)cc1 (configuration not stated)
inactive: [1] 3.3% | [2] 2.95% | [3] -8.05% | [4] -2.45% | [5] -1.5% | [6] 13.7%

CC(C)CC(O)C(CC(=O)Nc1ccccc1)S(=O)(=O)c1ccccc1 (configuration not stated)
inactive: [1] -21.9% | [2] -16.4% | [3] -6.3% | [4] -28.6% | [5] -15.1% | [6] -11.8%

O=[N+]([O-])c1ccc(Cl)c(C=NC23CC4CC(CC(C4)C2)C3)c1
inactive: [1] -13.6% | [2] -24.8% | [3] -29% | [4] -9.3% | [5] -22.9% | [6] -8.9%

O=C1/C(=C/c2ccccc2)N=C2Sc3c(nc[nH]c3=O)N12
inactive: [1] 16.5% | [2] -23.8% | [3] -12.4% | [4] -7.25% | [5] 10.4% | [6] -39.2%

O=C1CNC(=O)N1CCCl
inactive: [1] 19.7% | [2] -4.7% | [3] -7.65% | [4] 6.3% | [5] 6.15% | [6] -6.7%

O=[N+]([O-])c1ccccc1C=NC12CC3CC(CC(C3)C1)C2
inactive: [1] 15% | [2] -9.15% | [3] 9.95% | [4] -49.2% | [5] -15.3% | [6] 3.45%

CCOC(=O)C(C)NC(=O)C(C)NC(=O)C(C)NC(=O)C(C)NC(=O)C(C)NC(=O)C(C)NC(=O)C(C)NC(=O)OCc1ccccc1 (configuration not stated) (Cbz-AAAAAAA-OEt; configuration not given here)
inactive: [1] -16.2% | [2] -23.4% | [3] -21.4% | [4] 16.6% | [5] 5.4% | [6] -8.45%

CC(=O)O[C@]12CCCCC1C1(O)C(O)CCCC[C@H]12 (some centres not stated)
inactive: [1] -41.8% | [2] -62.2% | [3] -65.5% | [4] -4.95% | [5] -20.6% | [6] -31.8%

NC(=O)c1csc([C@@H](O)Cc2ccccc2)n1
inactive: [1] -2.25% | [2] 3.5% | [3] 7.5% | [4] -7.7% | [5] 8.35% | [6] 7.95%

COc1ccc(-c2nc(N)nc3c2CN(CCC(=O)O)C3=O)cc1
inactive: [1] 0.9% | [2] -18.2% | [3] 12% | [4] -8.6% | [5] 7.45% | [6] 3.9%

CN(C)c1ccc(N=O)c(O)c1
inactive: [1] -3.35% | [2] -6.45% | [3] -63% | [4] 13.6% | [5] -15.8% | [6] 3%

O=C(O)CCC(=O)Nc1ccc(C(=O)O)c(O)c1
inactive: [1] 8.4% | [2] -27.8% | [3] -11.1% | [4] -4.45% | [5] 20.9% | [6] -17.9%

CCNc1ccc(N=Nc2ccc(-c3ccc(N=Nc4ccc(NCC)c5ccccc45)c(OC)c3)cc2OC)c2ccccc12
inactive: [1] -1.15% | [2] 18.1% | [3] 5.55% | [4] 23.3% | [5] 26.9% | [6] 36%

NC(=O)NNc1ccccc1
inactive: [1] 3.6% | [2] 6.2% | [3] -1.85% | [4] -16.4% | [5] -7.2% | [6] -29.2%

COC(=O)Cc1cccc2c(=O)c(S(=O)(=O)NC(=O)Nc3ccc(Cl)cc3)c(-c3ccccc3)oc12
inactive: [1] 20.9% | [2] 23.1% | [3] 31.6% | [4] 50.4% | [5] 35.4% | [6] 17.8%

Cc1ccnc(SCC(=O)O)n1
inactive: [1] -4.35% | [2] -1.9% | [3] 5.45% | [4] 12.9% | [5] 10.6% | [6] 4.95%

O=C1/C(=C/c2cccc3ccccc23)Cc2ccccc21
inactive: [1] -6.55% | [2] -25.6% | [3] -11.6% | [4] -5.65% | [5] 18.1% | [6] 7.7%

CCN1C(=O)c2ccccc2C1=O
inactive: [1] 11.8% | [2] -9.85% | [3] -5.25% | [4] -16.9% | [5] 5.95% | [6] 24.1%

Fc1ccc(-c2nnc(-c3ccc4ccccc4c3)o2)cc1
inactive: [1] 18.1% | [2] -11.3% | [3] 21.4% | [4] 12.2% | [5] 35.8% | [6] -1.3%

O=[N+]([O-])c1ccccc1S(=O)(=O)c1cc(Cl)cc2c1NCCC2
inactive: [1] 16.8% | [2] 0.15% | [3] 26.8% | [4] 9.15% | [5] 38.8% | [6] 30.9%

CCN(CC)CCOC(=O)COc1ccc(Cc2ccccc2)cc1
inactive: [1] 14.7% | [2] 3.55% | [3] 14.3% | [4] 15.6% | [5] -9.4% | [6] 11.3%

CC[C@]1(O)C(=O)OCc2c1cc1n(c2=O)Cc2cc3c(N)cccc3nc2-1
inactive: [1] 16.1% | [2] 14% | [3] 9.75% | [4] -0.25% | [5] 14.2% | [6] 45%

COC(=O)C(CCS(=O)(=O)CC(=O)C(=O)Nc1cccc(C(C)=O)c1)C(=O)OC
inactive: [1] -12.6% | [2] -15.1% | [3] -16.1% | [4] -17.1% | [5] -26.2% | [6] -5.95%

CCOC1CN(C(=O)ON)N1C(=O)ON (configuration not stated)
inactive: [1] 4.8% | [2] -12.6% | [3] -10.4% | [4] -33.2% | [5] -22.4% | [6] 4.85%

NC(=O)N(CCO)/N=C/c1ccc([N+](=O)[O-])o1
inactive: [1] 42.3% | [2] 15.7% | [3] 54.8% | [4] 17.9% | [5] 33.6% | [6] 59.9%

C#CCN(N=O)C(=O)NC(CCCCNC(=O)OCc1ccccc1)C(=O)OCc1ccccc1 (configuration not stated)
inactive: [1] -8.65% | [2] -25.4% | [3] -7.75% | [4] -2.35% | [5] 14.2% | [6] 0.6%

Cn1c(=O)c(C(=O)NC(=O)OCc2ccccc2)cn(CCSCCOC(=O)NCCCCCCNC(=O)OCCSCCn2cc(C(=O)NC(=O)OCc3ccccc3)c(=O)n(C)c2=O)c1=O
inactive: [1] -3.1% | [2] -21.1% | [3] -6.35% | [4] -0.95% | [5] -5.15% | [6] -16.5%

S=c1nc[nH][nH]1
inactive: [1] 21.5% | [2] -3.7% | [3] 15.6% | [4] -8.65% | [5] 1.4% | [6] 21.6%

O=P(Nc1ccc(Cl)cc1)(c1ccc(Cl)cc1)c1ccc(Cl)cc1
inactive: [1] 17.6% | [2] 6.05% | [3] 4.05% | [4] -16.1% | [5] -0.15% | [6] 20.9%

CCOC(=O)C(C)OC(=O)C(C)OC(C)=O (configuration not stated)
inactive: [1] 4.7% | [2] 23.8% | [3] 17.1% | [4] 9.4% | [5] 1.5% | [6] -7.7%
